Experiment [1] is described as follows: qHTS assay to identify small molecule antagonists of the sonic hedgehog signaling (Shh) pathway (AID 1259369; calls by dose curve; further: nearly all actives have a fitted effect of over 45% in size; further: potency means the concentration at half of the fitted maximal effect). In short, it runs like this:
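Conditioned medium drives Shh signalling in 3T3Gli1-Luc cells; compounds in DMSO co-applied, 24hr at 37 C, then luciferase luminescence.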
A general note: qHTS replaces the single test concentration by a dilution series.

Experiment [2] has as its target Estrogen receptor beta (Homo sapiens) (UniProt Q92731). Nature of the experiment: qHTS assay to identify small molecule agonists of the estrogen receptor beta (ER-beta) signaling pathway (AID 1259377; active means well fitted activation curve with a large enough effect in the signal ratio in the repeat runs, not every such curve was filed as active; the % refers to the signal ratio). Put shortly: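 qHTS in ER-beta-UAS-bla HEK293T cells: 6 hr settling, then 16 hr compound at 37C, then LiveBLAzer substrate 2 h at RT before fluorescence reading.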

Experiment [3] has the same target. Nature of the experiment: qHTS assay to identify small molecule antagonists of the estrogen receptor beta (ER-beta) signaling pathway (AID 1259378; active means well fitted inhibition curve with a large enough effect in the signal ratio in the repeat runs, not every such curve was filed as active; the % refers to the signal ratio). Put shortly: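 ER-beta-UAS-bla HEK293T (GripTite) cells in 2% charcoal-stripped FBS medium were preincubated 6 hr at 37C, dosed with compound, then stimulated with 1 nM E2 (final) for 16 hr; beta-lactamase reporter read by B/G FRET fluorescence after 2 hr substrate loading.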

The nature of experiment [4]: qHTS assay to identify small molecule agonists of the androgen receptor (AR) signaling pathway in the presence of an antagonist - cell viability counter screen (AID 1259379). Further: nearly all actives have a fitted effect of over 25% in size. Further: potency means the concentration at half of the fitted maximal effect. In short, it runs like this:
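A CellTiter-Fluor read-out measured viability of MDA-kb2 reporter cells (MMTV promoter with AR and GR response elements). Treatment: nilutamide 3.0uM final with compounds at 15 concentrations, 16 hr, 37C, 0% CO2.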

A short description of experiment [5]: qHTS assay to identify small molecule agonists of the estrogen receptor beta (ER-beta) signaling pathway - cell viability counter screen (AID 1259380). Further: nearly all actives have a fitted effect of over 30% in size. Further: potency means the concentration at half of the fitted maximal effect. In short, it runs like this: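 Cells used were ER-beta-UAS-bla HEK293T in medium with 2% charcoal-stripped FBS. They were treated for 16 hr at 37C. Viability came from CellTiter-Glo luminescence.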
A short description of experiment [6]: qHTS assay to identify small molecule antagonists of the estrogen receptor beta (ER-beta) signaling pathway - cell viability counter screen (AID 1259382). Further: nearly all actives have a fitted effect of over 55% in size. Further: potency means the concentration at half of the fitted maximal effect. In short, it runs like this: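 Agonist-stimulated (1nM E2) ER-beta-UAS-bla HEK293T cells are incubated with library compounds for 16 hr at 37C. Cell viability is then assessed in the reporter-assay wells by adding CellTiter-Glo and reading luminescence after 30 min.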

Experiment [7] in a line: qHTS assay to identify small molecule agonists or antagonists of the thyroid stimulating hormone receptor (TSHR) signaling pathway - wild type cell line counter screen (AID 1259384; calls by dose curve). In short, it runs like this: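 Wild-type HEK293 cells were plated 18 h at 37 C/5% CO2, pin-dosed with compound plus Ro20-1724 medium, held 30 min at room temperature, then given cAMP-d2 and anti-cAMP-cryptate; fluorescence was read after 1 h. Fifteen concentrations, triplicate.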

In experiment [8] the target is Thyrotropin receptor (Homo sapiens) (UniProt P16473). As to the kind of experiment: qHTS assay to identify small molecule antagonists of the thyroid stimulating hormone receptor (TSHR) signaling pathway (AID 1259385; calls by dose curve; further: nearly all actives have a fitted effect of over 20% in size). Put shortly:
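TSHR-HEK293 cells were plated and held 18 h at 37C/5% CO2, then given compound plus Ro20-1724 and stimulated with TSH at 1.5 ng/mL final. After 30 min at room temperature, cAMP was detected with cAMP-d2/anti-cAMP-cryptate (1 h) by fluorescence.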

Experiment [9] in a line: qHTS assay to identify small molecule agonists of the estrogen receptor alpha (ER-alpha) signaling pathway in the presence of an antagonist - cell viability counter screen (AID 1259386).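 Further: cells exposed to compounds for 22 h at 37 °C before the viability read; nearly all actives have a fitted effect of over 30% in size.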 Further: potency means the concentration at half of the fitted maximal effect. In short, it runs like this:
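ICI-182,780 at 10.0nM final accompanies the compound titration (15 concentrations, 22hr, 37C) on VM7Luc4E2 cells. The CellTiter-Fluor fluorescence readout runs in the same wells as the luciferase assay.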

Experiment [10] deals with Progesterone receptor (Homo sapiens) (UniProt P06401). Nature of the experiment: qHTS assay to identify small molecule agonists of the progesterone receptor (PR) signaling pathway (AID 1346784; calls by dose curve; further: nearly all actives have a fitted effect of over 30% in size). Put shortly:
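Fluorescence from LiveBLAzer B/G FRET substrate cleavage (2 hr, RT) reported PR activation in PR-UAS-bla HEK 293T cells treated 16 hr at 37C/5% CO2 with compounds; medium contained 2% charcoal-stripped FBS.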

Experiment [11] has the same target. As to the kind of experiment: qHTS assay to identify small molecule antagonists of the progesterone receptor (PR) signaling pathway (AID 1346795; active means well fitted inhibition curve with a large enough effect in the signal ratio in the repeat runs, not every such curve was filed as active; the % refers to the signal ratio; further: potency means the concentration at half of the fitted maximal effect). Put shortly:
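Fluorescence intensity measured 2 hr after adding beta-lactamase FRET substrate to PR-UAS-bla HEK293T cells that had been co-treated 16 hr with compound and 1 nM R5020 (final concentration) in 2% charcoal-stripped FBS.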

Experiment [12] can be described thus: qHTS assay to identify small molecule antagonists of the progesterone receptor (PR) signaling pathway - cell viability counter screen (AID 1346798). Further: series mostly up to about 92 µM; nearly all actives have a fitted effect of over 50% in size. Put shortly: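 CellTiter-Glo luminescence; PR-UAS-bla HEK293T, 3,000 cells/well; compound + R5020, 16 hr, 37C/5% CO2; 30 min RT before read.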
A short description of experiment [13]: qHTS assay to identify small molecule agonists of the progesterone receptor (PR) signaling pathway - cell viability counter screen (AID 1346799; calls by dose curve; further: nearly all actives have a fitted effect of over 45% in size). In short, it runs like this:
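In parallel with the beta-lactamase readout, cytotoxicity toward PR-UAS-bla HEK293T cells was measured by CellTiter-Glo luminescence following 16 hr compound incubation in 2% charcoal-stripped FBS medium.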

Experiment [14] can be described thus: qHTS assay to identify small molecule agonists of the TGF-beta/Smad signaling pathway - cell viability counter screen (AID 1346829). Further: top concentration of the series differs between compounds; nearly all actives have a fitted effect of over 45% in size. In short, it runs like this: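 In parallel with the Smad reporter read, viability of HEK 293T cells stably carrying SBE-bla is quantified by ATP luminescence following 5 hr compound treatment.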
Experiment [15] can be described thus: qHTS assay to identify small molecule agonists of the TGF-beta/Smad signaling pathway (AID 1346859; active means well fitted activation curve with a large enough effect in the signal ratio in the repeat runs, not every such curve was filed as active; the % refers to the signal ratio; further: series mostly up to about 77 µM). Put shortly: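 After overnight seeding, SBE-bla HEK 293T cells are dosed with compounds in DMSO and kept 5 hr at 37 C, 5% CO2. LiveBLAzer-type FRET substrate is then applied for 2 hr at room temperature.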
The nature of experiment [16]: qHTS assay to identify small molecule antagonists of the TGF-beta/Smad signaling pathway - cell viability counter screen (AID 1346824). Further: nearly all actives have a fitted effect of over 50% in size. Put shortly: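 SBE-bla HEK 293T cells were plated overnight at 37 C, then given compounds in DMSO plus TGF-beta1 (added as 0.25 ng/mL solution) for 5 hr. After the bla read, CellTiter-Glo was added to the same wells and luminescence read after 30 min at room temperature.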

In experiment [17] the target is Thyrotropin-releasing hormone receptor (Homo sapiens) (UniProt P34981). As to the kind of experiment: qHTS assay to identify small molecule antagonists of the thyrotropin-releasing hormone receptor (TRHR) signaling pathway (AID 1346877; active means well fitted inhibition curve with a large enough effect in the repeat runs, not every such curve was filed as active; further: series mostly up to about 51 µM). Put shortly: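 Screening used HEK293 cells engineered with TRHR, with a brief 5 min room-temperature compound exposure preceding addition of TRH to 1 nM. The read-out was kinetic calcium-dye fluorescence, concentration-response from 15 doses in triplicate.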
Thyrotropin-releasing hormone receptor (Homo sapiens), sequence (P34981 whole entry, looked up): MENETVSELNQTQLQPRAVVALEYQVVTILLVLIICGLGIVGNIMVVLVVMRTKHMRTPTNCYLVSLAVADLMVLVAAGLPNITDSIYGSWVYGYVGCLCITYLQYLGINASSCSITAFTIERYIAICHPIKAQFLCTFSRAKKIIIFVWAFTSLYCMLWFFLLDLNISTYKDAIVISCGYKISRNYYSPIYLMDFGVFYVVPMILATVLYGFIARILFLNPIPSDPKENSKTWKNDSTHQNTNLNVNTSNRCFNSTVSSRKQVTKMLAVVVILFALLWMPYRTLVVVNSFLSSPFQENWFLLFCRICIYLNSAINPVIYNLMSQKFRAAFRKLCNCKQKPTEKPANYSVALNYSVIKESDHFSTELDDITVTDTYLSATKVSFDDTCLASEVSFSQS

For experiment [18] the target is unchanged. As to the kind of experiment: qHTS assay to identify small molecule agonists of the thyrotropin-releasing hormone receptor (TRHR) signaling pathway (AID 1346891; calls by dose curve;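 further: HEK293 cells expressing TRHR with calcium dye readout; series mostly up to about 58 µM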). In short, it runs like this:
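Compounds were tested as agonists at 15 concentrations, in triplicate, on TRHR-Hek293 cells; calcium-sensitive dye fluorescence was recorded for 3 min following addition.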

This note sets out measurements from PubChem BioAssay (Tox21).

Where “and” joins values, the source holds several entries; their conditions need not be identical. Equal values may be shown once. Results filed as inconclusive are left out. The source holds several records for some structures; these can differ, active in one and inactive in another. Calls of active or inactive are those of the source. Unless noted, the call rests on the fitted dose curve; in most records, active means well fitted curve in the direction sought with a large enough effect in the repeat runs; inconclusive means weak or mixed curves; inactive means no such curve, though single readings can be large; an effect the other way counts as inactive or inconclusive.

Estrogen receptor beta (Homo sapiens), sequence (Q92731 whole entry, looked up): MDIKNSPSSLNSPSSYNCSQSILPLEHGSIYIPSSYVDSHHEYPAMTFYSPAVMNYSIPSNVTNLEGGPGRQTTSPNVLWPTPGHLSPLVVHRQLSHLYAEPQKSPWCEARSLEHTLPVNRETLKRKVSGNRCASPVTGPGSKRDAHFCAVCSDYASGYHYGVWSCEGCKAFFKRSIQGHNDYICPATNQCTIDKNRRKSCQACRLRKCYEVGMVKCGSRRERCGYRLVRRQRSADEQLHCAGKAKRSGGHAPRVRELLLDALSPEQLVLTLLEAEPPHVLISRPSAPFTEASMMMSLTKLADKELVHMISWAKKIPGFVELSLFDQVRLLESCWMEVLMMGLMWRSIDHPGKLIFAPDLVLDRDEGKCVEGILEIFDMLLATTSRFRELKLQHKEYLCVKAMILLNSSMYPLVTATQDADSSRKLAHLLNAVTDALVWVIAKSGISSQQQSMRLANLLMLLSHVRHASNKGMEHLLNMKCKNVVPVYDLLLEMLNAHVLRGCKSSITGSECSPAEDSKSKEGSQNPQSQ
Progesterone receptor (Homo sapiens), sequence (P06401 whole entry, looked up): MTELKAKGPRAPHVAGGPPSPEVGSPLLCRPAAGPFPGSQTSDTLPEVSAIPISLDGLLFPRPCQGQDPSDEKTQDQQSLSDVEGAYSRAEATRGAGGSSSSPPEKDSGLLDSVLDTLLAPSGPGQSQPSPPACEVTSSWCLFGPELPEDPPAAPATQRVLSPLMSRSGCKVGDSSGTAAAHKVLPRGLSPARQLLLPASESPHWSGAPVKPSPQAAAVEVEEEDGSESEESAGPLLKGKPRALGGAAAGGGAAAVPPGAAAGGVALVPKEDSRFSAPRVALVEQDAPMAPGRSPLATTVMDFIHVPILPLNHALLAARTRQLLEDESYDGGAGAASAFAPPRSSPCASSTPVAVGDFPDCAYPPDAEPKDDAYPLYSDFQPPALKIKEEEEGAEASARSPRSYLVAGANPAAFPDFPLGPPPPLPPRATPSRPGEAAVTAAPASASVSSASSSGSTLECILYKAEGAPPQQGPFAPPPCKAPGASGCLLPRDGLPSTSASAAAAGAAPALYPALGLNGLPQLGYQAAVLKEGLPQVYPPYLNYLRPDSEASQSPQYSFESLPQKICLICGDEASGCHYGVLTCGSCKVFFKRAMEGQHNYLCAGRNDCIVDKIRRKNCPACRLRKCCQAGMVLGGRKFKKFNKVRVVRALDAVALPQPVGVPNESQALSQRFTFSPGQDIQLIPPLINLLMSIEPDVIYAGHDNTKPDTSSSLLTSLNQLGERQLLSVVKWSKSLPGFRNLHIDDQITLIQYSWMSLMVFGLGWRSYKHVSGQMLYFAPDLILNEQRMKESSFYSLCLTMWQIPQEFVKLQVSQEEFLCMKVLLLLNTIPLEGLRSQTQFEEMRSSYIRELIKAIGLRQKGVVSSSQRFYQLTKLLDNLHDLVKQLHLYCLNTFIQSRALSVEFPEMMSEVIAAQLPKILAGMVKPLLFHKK
Thyrotropin receptor (Homo sapiens), sequence (P16473 whole entry, looked up): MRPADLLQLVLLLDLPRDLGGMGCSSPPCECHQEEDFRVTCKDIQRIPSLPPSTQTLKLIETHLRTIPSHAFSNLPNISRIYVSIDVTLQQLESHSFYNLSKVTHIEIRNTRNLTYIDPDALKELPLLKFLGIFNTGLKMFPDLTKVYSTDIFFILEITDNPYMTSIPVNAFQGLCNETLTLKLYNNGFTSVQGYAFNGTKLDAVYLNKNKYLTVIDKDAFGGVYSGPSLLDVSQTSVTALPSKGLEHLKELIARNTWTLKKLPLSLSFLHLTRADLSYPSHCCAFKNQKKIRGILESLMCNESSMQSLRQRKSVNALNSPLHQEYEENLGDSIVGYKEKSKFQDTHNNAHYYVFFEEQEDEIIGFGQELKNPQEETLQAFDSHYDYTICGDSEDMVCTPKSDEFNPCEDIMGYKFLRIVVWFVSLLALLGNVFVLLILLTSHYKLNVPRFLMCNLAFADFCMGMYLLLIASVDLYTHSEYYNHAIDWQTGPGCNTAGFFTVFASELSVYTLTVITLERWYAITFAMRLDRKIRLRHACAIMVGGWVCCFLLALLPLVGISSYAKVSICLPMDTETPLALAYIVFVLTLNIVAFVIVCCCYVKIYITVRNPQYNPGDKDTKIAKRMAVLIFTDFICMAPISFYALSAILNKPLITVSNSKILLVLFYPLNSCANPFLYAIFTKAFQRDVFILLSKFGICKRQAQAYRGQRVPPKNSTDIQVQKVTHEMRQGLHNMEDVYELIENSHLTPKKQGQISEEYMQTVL

Consider `CC(=O)CCc1ccccc1`, for which the Potency entry in [1], in [2], in experiment [3], in [4], in [5] and in experiment [6] was “inactive” each time. For the same compound, the Potency result in experiment [9], in experiment [10], in experiment [11], in [12], in experiment [13] and in [14] was “inactive” in each case. Further, the compound was called inactive in [7], in experiment [8] and in experiment [15].

With `C=C1C2CCC(C2)C1(C)C` (stereo not drawn), the Potency entry in [1], in experiment [2], in [3], in experiment [4], in experiment [5] and in [6] was “inactive” each time. For the same compound, the Potency result in experiment [9], in experiment [10], in experiment [11], in experiment [12], in experiment [13] and in experiment [16] was “inactive” each time. Further, the Potency result in experiment [14] and in experiment [18] was “inactive” in each case. For the same compound, the compound was called inactive in experiment [7], in experiment [15] and in experiment [17].

`C=C1CC[C@H](O)CC1=C/C=C1\CCC[C@]2(C)[C@@H]([C@H](C)/C=C/[C@H](C)C(C)C)CC[C@@H]12`: the Potency in experiment [1] was 4.81 µM (active) and 17.2 µM (active); in [5] it was 24.1 µM (active) and 30.6 µM (active); in experiment [6], 42.9 µM (active). For the same compound, the Potency result in experiment [2], in experiment [4], in experiment [10], in experiment [12], in [13] and in experiment [14] was “inactive” throughout. In addition, the compound was classed as inactive in experiment [7], in experiment [8] and in experiment [15].

As for `CCCCC/C=C\C/C=C\CCCCCCCC(=O)OC`, the Potency entry in experiment [1] was “inactive and 24.3 µM (active)”; in experiment [5] it was “inactive and 48.6 µM (active)”. The Potency result in experiment [2], in experiment [3], in experiment [4], in experiment [6], in experiment [9] and in experiment [10] was “inactive” in each case. In addition, the Potency entry in experiment [12], in [13] and in experiment [14] was “inactive” each time. Further, the outcome in experiment [7], in experiment [8] and in experiment [15] was inactive.

`CN(C)c1cccc(O)c1`: the Potency result in experiment [1], in experiment [2], in [3], in experiment [4], in [5] and in experiment [6] was “inactive” in each case. Further, the Potency entry in [9], in experiment [10], in [11], in [12], in experiment [13] and in [16] was “inactive” throughout. Besides, the Potency entry in [14] and in experiment [18] was “inactive” each time. The compound was classed as inactive in experiment [7], in [15] and in [17].

For `COC(=O)c1ccccc1O`, the Potency entry in experiment [1], in experiment [2], in [3], in experiment [4], in [5] and in [6] was “inactive” each time. The Potency result in [9], in experiment [10], in [12], in experiment [13], in experiment [16] and in [14] was “inactive” in each case. In experiment [18], the Potency entry was “inactive”. The call in [7], in experiment [15] and in experiment [17] was inactive.

As for `Oc1ccc2ccccc2c1N=Nc1ccccc1`, the Potency result in experiment [1], in experiment [2], in experiment [3], in experiment [6], in experiment [10] and in experiment [12] was “inactive” throughout. The Potency entry in experiment [13], in experiment [16], in [14] and in experiment [18] was “inactive” throughout. Besides, the Potency in [4] was 21.7 µM (active) and 27.3 µM (active); in [9], 21.7 µM (active) and 19.3 µM (active); in experiment [11], 24.3 µM (active). The compound was classed as inactive in [7], in experiment [15] and in experiment [17].

In the case of `O=C(O)c1ccc([N+](=O)[O-])cc1`, the Potency entry in experiment [1], in [2], in experiment [3], in experiment [4], in experiment [5] and in experiment [6] was “inactive” each time. The Potency entry in [9], in experiment [10], in experiment [11], in experiment [12], in experiment [13] and in [16] was “inactive” in each case. Besides, the Potency result in [14] and in experiment [18] was “inactive” in each case. Further, the compound was called inactive in [15] and in [17].
